Results filed as inconclusive are left out. A number with no mark means an inactive call. Active and inactive are the calls of the source. Calls come from the whole dose curve; as a rule, active = well fitted cell-killing curve with a large enough effect; inconclusive = small, poorly fitted or top-dose-only effect, or effect the other way; inactive = no such curve, though single readings can be large or run the other way.
Assay: Viability qHTS for spleen associated tyrosine kinase inhibitor (SYKi) drug resistant MV4-11 cells (AID 1963824); note: nearly all actives have a fitted effect of over 35% in size
Settings: SYKi-resistant MV4-11 viability, CellTiter-Glo, 72 h; series mostly up to 45 µM
Procedure, shortened: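 CellTiter-Glo luminescence, read 10 min after reagent addition, reports viability after a 72 hr compound exposure. Cells are an MV4-11 line made resistant to SYK inhibition, seeded at 500 per well onto compound-containing plates.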
Potency is the fitted concentration of half-maximal effect.

Q: Which Potency does the source give for `COC(=O)c1ccc2c(c1)[nH]c1ncnc(NCCCN3CCCCC3)c12` here?
A: 9.2 µM (active)

Q: For `C=C1CC2OC(=O)C(COC)C2C(OC(=O)/C(C)=C\C)CC2(C)OC1=CC2=O` (stereo not given), which Potency is on record?
A: 0.805 µM (active)

Q: For `COC(=O)[C@@H](NC(=O)[C@H](CC(C)C)NC(=O)N(Cc1ccccc1)C[C@@H](O)[C@H](Cc1ccccc1)NC(=O)OC(C)(C)C)C(C)C`, which Potency is on record?
A: 3.35 µM (active)

Q: With `CC(=O)OC1CC2C(C)(C)C(=O)C=CC2(C)C2CC(=O)C3=C(CCC3C3=CC(O)OC3=O)C12C` (stereo not given) as the compound, how does the Potency read?
A: 11.2 µM (active)

Q: With `C[C@H](NC(c1cccc(C[P+](=O)O)c1)[C@H](C)O)c1ccc(Cl)c(Cl)c1` (stereo not given in full) as the compound, how does the Potency read?
A: inactive

Q: With `CC(=O)N[C@@H](CC(=O)O)C(=O)N[C@@H](CCC(=O)O)C(=O)N[C@H](C(=O)N[C@@H](CC(=O)O)C(=O)Nc1ccc2c(C)cc(=O)oc2c1)C(C)C` as the compound, how does the Potency read?
A: 6.51 µM (active)

Q: For `O=C1CCc2cc(S(=O)(=O)Nc3cccc(Cl)c3)ccc2N1`, which Potency is on record?
A: 16.4 µM (active)

Q: For `Cn1cc(CCn2cnc(-c3cnn(C)c3)c2-c2ccc(C#N)cc2)cn1`, which Potency is on record?
A: inactive

Q: Which Potency does the source give for `COc1ccc(C2(CNC(=O)[C@](C)(Cc3c[nH]c4ccccc34)NC(=O)Nc3ccc([N+](=O)[O-])cc3)CCCCC2)nc1` here?
A: 20.6 µM (active)

Q: For `C=C1C(OC2OCC(O)C(O)C2O)CC2C(C)(C)C(O)CCC2(C)C1CC/C(C)=C\CO` (stereo not given), which Potency is on record?
A: 7.09 µM (active)

Q: For `CS(=O)(=O)Nc1ccc2oc3c(OC(F)F)ccc(C(=O)Nc4c(Cl)cncc4Cl)c3c2c1`, which Potency is on record?
A: 23.1 µM (active)

Q: Which Potency does the source give for `CCS(=O)(=O)N(Cc1cccnc1)c1cccc(-c2ccc(C#N)cc2)c1` here?
A: 20.6 µM (active)

Q: With `CCCCC(=O)O[C@]1(C(=O)CO)CC[C@H]2[C@@H]3CCC4=CC(=O)CC[C@]4(C)[C@H]3[C@@H](O)C[C@@]21C` as the compound, how does the Potency read?
A: inactive

Q: For `C=C(C(=O)O)[C@H]1C[C@]2(C)[C@@H](O)CC[C@]23O[C@H]1C[C@@H]3C`, which Potency is on record?
A: inactive

Q: Which Potency does the source give for `C=C1CC2C(C)(CCC(=O)O)C(C(C)(C)O)CCC2(C)C2C(=O)OC(C)(C(=O)OC)C(=O)C12C` (stereo not given) here?
A: inactive

Q: Which Potency does the source give for `CCn1c(=O)n([C@H]2CCCN(c3nccc(-c4cc5ccccc5o4)n3)C2)c2ccccc21` here?
A: 23.1 µM (active)

Q: With `NCC(CNc1nc(Nc2cccc(NC(=O)N3CCCC3)c2)ncc1I)C(=O)c1cccs1` (stereo not given) as the compound, how does the Potency read?
A: 0.231 µM (active)

Q: Which Potency does the source give for `CO[C@H]1/C=C\O[C@@]2(C)Oc3c(C)c(O)c4c(O)c(c(/C=N\N5CCN(C6CCCC6)CC5)c(O)c4c3C2=O)NC(=O)/C(C)=C\C=C/[C@H](C)[C@H](O)[C@@H](C)[C@@H](O)[C@@H](C)[C@H](OC(C)=O)[C@@H]1C` here?
A: 10 µM (active)

Q: For `CC(=O)O[C@@H]1CC[C@@]2(C)C(CC[C@]3(C)C2[C@H](O)C=C2[C@H]4[C@@H](C)[C@H](C)CC[C@]4(C)CC[C@]23C)[C@@]1(C)C(=O)O` (stereo not given in full), which Potency is on record?
A: 7.09 µM (active)

Q: Which Potency does the source give for `C/C=C(\C)C(=O)OC1C(C)C2(O)C(C=C(CO)CC3(O)C(=O)C(C)=CC32)C2C(C)(C)C12OC(C)=O` (stereo not given) here?
A: 0.112 µM (active)

Q: For `Cc1c(CN(C)C(=O)/C=C/c2cnc3c(c2)CCC(=O)N3)oc2ccccc12`, which Potency is on record?
A: inactive

Q: For `O=S(=O)(Nc1ccc(C(O)(C(F)(F)F)C(F)(F)F)cc1)c1cccs1`, which Potency is on record?
A: 16.4 µM (active)

Q: For `CCNC1(C(N)=O)CN(c2nc(C)nc3c(-c4ccc(Cl)cc4)c(-c4ccccc4Cl)nn23)C1`, which Potency is on record?
A: 16.4 µM (active)

Q: For `COc1cc2nc(N3CCN(C)CC3)nc(NC3CCN(Cc4ccccc4)CC3)c2cc1OC`, which Potency is on record?
A: 3.26 µM (active)

Q: Which viability, % of control does the source give for `CC(=O)O[C@@H]1[C@H](O[C@@H]2OC[C@](O)(CO)[C@H]2O)[C@@H](O[C@@H]2O[C@@H](C)[C@H](O)[C@@H](O)[C@H]2O)[C@H](OC(=O)[C@]23CCC(C)(C)C[C@H]2C2=CCC4[C@@]5(C)C[C@H](O)[C@H](O[C@@H]6O[C@H](C(=O)O)[C@@H](O)[C@H](O)[C@H]6O)[C@@](C)(C(=O)O)C5CC[C@@]4(C)[C@]2(C)CC3)O[C@@H]1C` (stereo not given in full) here?
A: 107% [at 9.25 µM]

Q: With `O=C(Nc1cc(C(F)(F)F)ccc1N1CCCCC1)c1ccncc1` as the compound, how does the Potency read?
A: 14.6 µM (active)

Q: With `C=C1CC/C=C(/CO)C(=O)C[C@@H]2[C@@H]1CC2(C)C` as the compound, how does the Potency read?
A: inactive

Q: With `COC(=O)c1ccnc(-c2cc(C(=O)Nc3ccc(C4(N)CC4)cc3)ccn2)c1` as the compound, how does the Potency read?
A: inactive

Q: For `CC(C)[C@H]1CCC(CO)=C[C@@H]1/C=C(\CO)C(=O)O`, which Potency is on record?
A: inactive

Q: With `C=C[C@](C)(CC/C=C(\C)C(=O)O)O[C@@H]1OC[C@H](O)[C@H](O)[C@H]1O` as the compound, how does the Potency read?
A: inactive

Q: Which Potency does the source give for `CC(C)c1ccc(NC(=O)C(c2ccccc2)N(C)C(=O)Cc2c[nH]c3ccccc23)cc1` (stereo not given) here?
A: 18.4 µM (active)

Q: With `Cc1cccc(C)c1OCc1cc(C(=O)N2CCC(c3ccncc3)CC2)no1` as the compound, how does the Potency read?
A: 9.2 µM (active)

Q: With `CO[C@H]1/C=C/[C@@](C)(O)/C=C/C(=O)O[C@H](C)[C@@H](C)CC/C=C/1C` as the compound, how does the Potency read?
A: 12.8 µM (active)

Q: For `Cc1[nH]c(/C=C2\C(=O)Nc3cc(-c4ccccc4)ccc32)c(C)c1CCC(=O)O`, which Potency is on record?
A: 10.3 µM (active)

Q: Which Potency does the source give for `Cc1cc(Nc2ncnc3ccc(NC4=NC(C)(C)CO4)cc23)ccc1Oc1ccn2ncnc2c1` here?
A: 16.4 µM (active)

Q: With `CC(C)[C@H]1CC[C@@]2(O)COC(=O)[C@H]2[C@@H]1/C=C(\CO)C(=O)O` as the compound, how does the Potency read?
A: inactive

Q: For `C/C=C(\C)C(=O)O[C@H]1[C@@H](O[C@]2(COC(=O)CC(C)C)O[C@H](COC(=O)C(C)CC)[C@@H](OC(C)=O)[C@@H]2O)O[C@H](COC(C)=O)[C@@H](O)[C@@H]1O` (stereo not given in full), which Potency is on record?
A: inactive

Q: Which Potency does the source give for `C=C(C)C(=O)O[C@H]1C[C@@](C)(OC(C)=O)[C@@]2(O)CC[C@@](C)(O)[C@H](OC(C)=O)[C@@]23OC(=O)C(COC)=C13` here?
A: 11.2 µM (active)

Q: For `COC(=O)C1=CO[C@@H](O[C@@H]2O[C@H](CO)[C@@H](O)[C@H](O)[C@H]2O)[C@@H]2[C@@H](C)[C@@H](O)C(O)[C@H]12` (stereo not given in full), which Potency is on record?
A: inactive

Q: For `Cc1ncc([N+](=O)[O-])n1C[C@H](O)CN1CCOCC1`, which Potency is on record?
A: inactive
